27 molecules from PubChem BioAssay (NCATS) can be followed below.

Test [1] can be described thus: qHTS for Inhibitors of Plasmodium falciparum (DD2) proliferation (AID 504314). Further: potency means the concentration at half of the fitted maximal effect.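 On activity, negative = inhibition: parasite DNA measured by SYBR Green fluorescence after red cell lysis; plate controls were DMSO vehicle for no effect and artemisinin wells for full effect.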 In outline:
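Erythrocytes infected with P. falciparum Dd2 (0.3% parasitemia, 2.5% hematocrit) exposed to compound 72 h at 37C, 5% CO2. Parasite DNA quantified by SYBR Green fluorescence after saponin/Triton lysis overnight; normalized to 0.29 uM artemisinin and DMSO.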
A general note: In qHTS, concentration-response curves come from the screen itself.

A short description of test [2]: qHTS for Inhibitors of Plasmodium falciparum (GB4) proliferation (AID 504315). Further: nearly all actives have a fitted effect of over 50% in size. Further: potency means the concentration at half of the fitted maximal effect. The method in brief:
(§1)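 Erythrocytes infected with P. falciparum line (0.3% parasitemia, 2.5% hematocrit final) incubated with compounds 72 h at 37 °C, 5% CO2; SYBR Green lysis buffer added, fluorescence read next day. Normalized to 0.29 uM artemisinin and DMSO.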

Test [3] in a line: qHTS for Inhibitors of Plasmodium falciparum (HB3) proliferation (AID 504318).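 Further: 0% = DMSO vehicle and -100% = artemisinin control; nearly all actives have a fitted effect of over 60% in size.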 In outline:
as §1

Test [4] can be described thus: qHTS for Inhibitors of Plasmodium falciparum (CP250) proliferation (AID 504320). Further: potency means the concentration at half of the fitted maximal effect. The method in brief: as §1
For test [5], the target named is Atrial natriuretic peptide receptor 1 (Homo sapiens) (UniProt P16066). Description: Natriuretic polypeptide receptor (hNpr1) antagonism - Pilot CMLD screen (AID 1347052; calls by dose curve;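 further: HEK293 cells with hNpr1 stimulated by hNppA peptide at 0.1 nM; cGMP level read as GloSensor luciferase luminescence after agonist stimulation; series mostly up to about 9.2 µM; on the % scale 0 is the no-effect control and ±100 the full control effect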).
Chain of Atrial natriuretic peptide receptor 1 (Homo sapiens) (P16066 whole entry, looked up): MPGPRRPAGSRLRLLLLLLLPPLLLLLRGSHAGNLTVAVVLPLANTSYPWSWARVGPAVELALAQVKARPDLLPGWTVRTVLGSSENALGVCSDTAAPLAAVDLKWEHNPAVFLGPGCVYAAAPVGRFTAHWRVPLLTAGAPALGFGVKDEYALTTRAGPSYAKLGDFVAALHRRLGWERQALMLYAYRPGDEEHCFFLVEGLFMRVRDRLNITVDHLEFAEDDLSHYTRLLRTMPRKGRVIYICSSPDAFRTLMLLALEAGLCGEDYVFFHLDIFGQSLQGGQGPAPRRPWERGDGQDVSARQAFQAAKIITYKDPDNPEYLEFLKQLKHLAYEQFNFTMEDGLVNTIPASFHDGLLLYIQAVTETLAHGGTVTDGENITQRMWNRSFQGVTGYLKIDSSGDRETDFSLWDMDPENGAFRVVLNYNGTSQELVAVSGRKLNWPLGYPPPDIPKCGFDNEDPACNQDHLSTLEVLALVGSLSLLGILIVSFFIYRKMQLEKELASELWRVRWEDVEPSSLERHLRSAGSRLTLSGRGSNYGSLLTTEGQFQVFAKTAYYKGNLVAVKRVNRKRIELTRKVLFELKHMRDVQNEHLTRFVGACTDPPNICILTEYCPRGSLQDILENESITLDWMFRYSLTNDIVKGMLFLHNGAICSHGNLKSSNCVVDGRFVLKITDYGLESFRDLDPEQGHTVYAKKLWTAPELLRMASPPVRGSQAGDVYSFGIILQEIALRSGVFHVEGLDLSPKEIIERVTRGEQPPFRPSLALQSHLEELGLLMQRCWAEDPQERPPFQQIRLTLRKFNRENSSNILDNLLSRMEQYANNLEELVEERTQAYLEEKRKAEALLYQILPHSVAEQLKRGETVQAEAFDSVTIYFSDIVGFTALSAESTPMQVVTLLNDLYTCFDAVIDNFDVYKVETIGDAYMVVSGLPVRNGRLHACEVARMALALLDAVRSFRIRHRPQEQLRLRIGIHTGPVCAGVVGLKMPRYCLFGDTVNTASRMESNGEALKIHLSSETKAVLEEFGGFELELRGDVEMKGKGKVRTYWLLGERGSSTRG

Results filed as inconclusive are left out. A number with no mark means an inactive call. The source made the active and inactive calls. Unless noted, the call rests on the fitted dose curve; in most records, active means well fitted curve in the direction sought with a large enough effect; inconclusive means small, poorly fitted or top-dose-only effect, or another doubt; inactive means no such curve, though single readings can be large; an effect the other way counts as inactive or inconclusive.

Turning to `COC(=O)[C@@H]1CC[C@H](C)[C@@H](c2ccc(C)cc2)N1C(=O)c1ccc(C=NO[C@H](C)c2cn([C@@H]3COC[C@@H]3O)nn2)cc1`, the Potency entry in test [1], in test [2], in test [3], in test [4] and in test [5] was “inactive” each time.
Take `CC1(OC(=O)C2CCCC2)C(=O)C=C2C=C(c3ccsc3)N(CCN3CCOCC3)C=C2C1=O` (stereo not given): the activity, negative = inhibition in test [1] was 1.21% [at 1.12 µM]. Moreover, the Potency entry in test [2], in test [3], in test [4] and in test [5] was “inactive” in each case.
Turning to `C#CCN1C(=O)[C@@]2(CC(C)=CC[C@@H](C)O2)c2ccccc21`, the Potency entry in test [1], in test [2], in test [3], in test [4] and in test [5] was “inactive” throughout.
For the molecule `CC(C)CON=C1C[C@@H](O)[C@@H](O)[C@@H]2[C@H]3C(=O)N(Cc4ccccc4)C(=O)[C@@H]3CC[C@@H]12`, the Potency result in test [1], in test [2], in test [3], in test [4] and in test [5] was “inactive” each time.
Turning to `COC(=O)N[C@H](C[N+](=O)[O-])c1cccc(C)c1`, the Potency entry in test [1], in test [2], in test [3], in test [4] and in test [5] was “inactive” throughout.
In the case of `CC1(OC(=O)c2ccc(Cl)nc2)C(=O)C=C2C=C3CCCN3C=C2C1=O` (stereo not given), the Potency result in test [1], in test [2], in test [3], in test [4] and in test [5] was “inactive” throughout.
As to `CC(=O)OC[C@H]1O[C@H](C#CC(C)(C)C)C=C[C@H]1OC(C)=O`, the Potency result in test [1], in test [2], in test [3], in test [4] and in test [5] was “inactive” in each case.
In the case of `COc1ccc2c(c1)C(=O)[C@H](OC(=O)Nc1cc(OC)c(OC)c(OC)c1)[C@@H](c1ccc(OC)c(Br)c1)O2`, the Potency entry in test [1], in test [2], in test [3], in test [4] and in test [5] was “inactive” throughout.
Take `CCC(=O)C[C@@H](NC(=O)OC)c1ccc(F)cc1`: the Potency result in test [1], in test [2], in test [3], in test [4] and in test [5] was “inactive” each time.
As for `C=C(C(C)=O)C(O)c1ccc(C(F)(F)F)cc1` (stereo not given), the Potency result in test [1], in test [2], in test [3], in test [4] and in test [5] was “inactive” in each case.
Consider `OC[C@H]1O[C@H](c2ccccc2)C=C[C@H]1O`, for which the Potency entry in test [1], in test [2], in test [3], in test [4] and in test [5] was “inactive” in each case.
In the case of `CC(=O)OC[C@H]1O[C@@H](ON=C(C)CCN2CCCCc3nc(C)c(C)cc32)[C@H](OC(C)=O)[C@@H](OC(C)=O)[C@H]1OC(C)=O`, the Potency entry in test [1], in test [2], in test [3], in test [4] and in test [5] was “inactive” in each case.
On to `COC(=O)[C@H](COC(C)(C)C)NC(=O)O[C@@H]1C(=O)c2ccc(OC)cc2O[C@H]1c1cccc(C(F)(F)F)c1`, for which the Potency entry in test [1], in test [2], in test [3], in test [4] and in test [5] was “inactive” throughout.
As to `COC1=C[C@H](C(=O)NCCOC(C)=O)[C@@]2(C)Cc3ccccc3[C@@H]2CC1=O`, the Potency entry in test [1], in test [2], in test [3], in test [4] and in test [5] was “inactive” each time.
As to `COC(=O)C1=C(C)N(Cc2ccccc2)C(=NCCc2ccccn2)NC1c1cccc(C(F)(F)F)c1` (stereo not given), the Potency in test [1] was 948 nM (active); in test [2], 601 nM (active); in test [4], 849 nM (active). For the same molecule, the Potency entry in test [3] and in test [5] was “inactive” each time.
As for `N#Cc1ccc2c(c1)C[C@]1(c3ccsc3)Oc3c(c(=O)oc4ccccc34)[C@H]2O1`, the Potency entry in test [1], in test [2], in test [3], in test [4] and in test [5] was “inactive” throughout.
Consider `CCOC(=O)NN=C1C[C@@H](O)[C@@H](O)[C@@H]2[C@H]3C(=O)N(Cc4ccccc4)C(=O)[C@@H]3CC[C@@H]12`, for which the Potency result in test [1], in test [2], in test [3], in test [4] and in test [5] was “inactive” each time.
Take `CC(=O)N1C(=O)NC(C)=C(C#N)C1c1ccccc1` (stereo not given): the Potency result in test [1], in test [2], in test [3], in test [4] and in test [5] was “inactive” each time.
Consider `CC1(OC(=O)CCc2ccccc2)C(=O)C=C2C=C(C3CC3)OC=C2C1=O` (stereo not given), for which the Potency entry in test [1], in test [2], in test [3], in test [4] and in test [5] was “inactive” in each case.
Turning to `COC(=O)C1(C(=O)OC)CC=CCc2ccccc2[C@H]1C[N+](=O)[O-]`, the Potency result in test [1], in test [2], in test [3], in test [4] and in test [5] was “inactive” each time.
For the molecule `C=CCOC(=O)NC(c1ccc(F)c(F)c1)S(=O)(=O)c1ccc(Cl)cc1` (stereo not given), the Potency result in test [1], in test [2], in test [3], in test [4] and in test [5] was “inactive” each time.
As for `CC(=O)OC[C@H]1O[C@H](CC=NO[C@@H](C)CN2CCCc3nc(C)c(C)cc32)C=C[C@@H]1OC(C)=O`, the Potency result in test [1], in test [2], in test [3], in test [4] and in test [5] was “inactive” each time.
For the molecule `CC1(OC(=O)c2cnc3ccccc3n2)C(=O)C=C2C=C(C3CC3)OC=C2C1=O` (stereo not given), the Potency result in test [1], in test [2], in test [3], in test [4] and in test [5] was “inactive” in each case.
Turning to `CC(CCC(=O)OC[C@H]1O[C@H](C#Cc2ccccc2)C=C[C@H]1Oc1ccc(C)cc1)=NOC[C@@H](O)[C@H]1O[C@@H]2OC(C)(C)O[C@H]2[C@@H]1O`, the Potency result in test [1], in test [2], in test [3], in test [4] and in test [5] was “inactive” in each case.
As for `COCC=CC1=CC2=CC(=O)C(C)(OC(=O)c3cnc4ccccc4n3)C(=O)C2=CN1CC(C)C` (stereo not given), the Potency entry in test [1], in test [2], in test [3], in test [4] and in test [5] was “inactive” each time.
Turning to `CCCCCCN1C(=O)CC[C@@]23C1=NC(C(=O)OC)=C(C(=O)OC)[C@@H]2N(Cc1ccccc1)c1ccccc13`, the Potency entry in test [1], in test [2], in test [3], in test [4] and in test [5] was “inactive” throughout.
For `C=CC[C@@H]1C=C[C@H](ON=C(C)CCN2CCCCc3nc(C)c(C)cc32)[C@H](CO)O1`, the Potency result in test [1], in test [2], in test [3], in test [4] and in test [5] was “inactive” each time.
